Data reported in PubChem BioAssay.
Active and inactive are the calls of the source. Rule as the data show it, unless noted: active = inhibition above about 80%; inactive = the rest.

Key:
[1] = sensitizers of A549 cells to miR-34 induction, primary screen, imaging, A549 dox-inducible miR-34, nuclei and caspase counts (AID 1347080;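 active = compounds whose cell count with miR-34 switched on is under 0.7 times the count with it off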); conditions: A549 miR-34 inducible, Hoechst nuclei count, 48 h
[2] = survival rescue of mitochondrial mutant cells in low glucose, primary screen, MELAS cybrids, Rieske KO mouse fibroblasts, CellTiter-Glo (AID 1508586;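 active = mean z-score across replicates of 1.96 or higher in either the MELAS or the Rieske mutant cell line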;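 also: z relative to plate mean and SD of compound and empty wells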)
[3] = LFS_MB_P medulloblastoma growth inhibition, cell-based, chromothripsis tumors, cisplatin or BGB combos (AID 1671449); conditions: LFS_MB_P medulloblastoma cells;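 also: cells exposed for 96 hours; 0% = vehicle DMSO and 100% = killing by high DMSO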
[4] = HDN33 neuroblastoma growth inhibition, cell-based, chromothripsis tumors, cisplatin or BGB combos (AID 1671450); conditions: HDN33 neuroblastoma cells, stronger effect = higher value;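 also: cells exposed to compound for four days; 0% = vehicle DMSO and 100% = cell killing by high DMSO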
[5] = ICB984 medulloblastoma cell growth inhibition, synergistic combos for chromothripsis tumors, cisplatin or BGB combos (AID 1671451; call rule not given here;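 also: cells exposed for 96 hours before readout; 0% = vehicle DMSO and 100% = killing by high DMSO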); conditions: ICB984 medulloblastoma cells, drug combinations, stronger effect = higher value
[6] = LFS_MB_1R medulloblastoma cell growth inhibition, synergistic combos for chromothripsis tumors, cisplatin or BGB combos (AID 1671452); conditions: LFS_MB_1R medulloblastoma cells, stronger effect = higher value;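 also: cells exposed for 96 hours before readout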
[7] = HTB85 osteosarcoma cell growth inhibition, synergistic combos for chromothripsis tumors, BGB or cisplatin IC20 combos (AID 1671453); conditions: HTB85 osteosarcoma cells, drug combinations, stronger effect = higher value;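 also: cells exposed for 96 hours before readout; 0% = vehicle DMSO and 100% = high DMSO killing control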
[8] = CRL2098 osteosarcoma cell growth inhibition, synergistic combos for chromothripsis tumors, BGB or cisplatin IC20 combos (AID 1671454); conditions: CRL2098 osteosarcoma cells, drug combinations, stronger effect = higher value;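 also: cells exposed for 96 h before readout; 0% = vehicle DMSO and 100% = killing by high DMSO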
[9] = HD-MB03 medulloblastoma cell growth inhibition, synergistic combos for chromothripsis tumors, BGB or cisplatin IC20 combos (AID 1671455; in the data active = inhibition above about 83%;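 also: 0% = vehicle DMSO and 100% = high DMSO as cytotoxic control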); conditions: HD-MB03 medulloblastoma cells, stronger effect = higher value
[10] = UWB1.289 ovarian carcinoma cell growth inhibition, synergistic combos for chromothripsis tumors, BGB or cisplatin combos (AID 1671456); conditions: UWB1.289 ovarian carcinoma cells, stronger effect = higher value;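 also: cells exposed to compound for four days; 0% = vehicle DMSO and 100% = killing by high DMSO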
[11] = LFS_MB_2R medulloblastoma cell growth inhibition, synergistic combos for chromothripsis tumors, cisplatin combos (AID 1671457); conditions: LFS_MB_2R medulloblastoma cells, stronger effect = higher value;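 also: cells exposed to compound for four days before readout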
[12] = MDA-MB-436 breast carcinoma cell growth inhibition, synergistic combos for chromothripsis tumors, BGB or cisplatin combos (AID 1671458; call rule not given here;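 also: cells exposed for 96 hours; 0% = vehicle DMSO and 100% = killing by high DMSO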); conditions: MDA-MB-436 breast carcinoma growth inhibition, drug combinations, stronger effect = higher value
[13] = UWB1.289_BRCA1 ovarian cancer growth, cell-based, BGB or cisplatin combinations (AID 1671459); conditions: UWB1.289 BRCA1 ovarian carcinoma, drug combinations, stronger effect = higher value
[14] = human astrocyte viability loss, single and combined drugs, cytotoxicity control for chromothriptic childhood tumor combination screen, cell-based, BGB or cisplatin IC20 combos (AID 1671460); conditions: Human astrocytes, drug combinations, stronger effect = higher value;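 also: cells exposed to compounds for 96 hours before viability readout; 0% = vehicle and 100% = killing control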
[15] = growth inhibition of BT084 medulloblastoma cells, cell-based, ICGC_MB145, cisplatin and BGB IC40 combos (AID 1671461); conditions: drug combinations, stronger effect = higher value;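 also: cells exposed to drugs for 96 hours; 0% = vehicle DMSO and 100% = high DMSO full killing control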
[16] = growth inhibition of RCMB18 medulloblastoma cells, cell-based, cisplatin and BGB IC40 combos (AID 1671462); conditions: stronger effect = higher value;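 also: cells exposed to compound for four days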
[17] = growth inhibition of CRL1545 osteosarcoma cells, cell-based, cisplatin and BGB IC20 combos (AID 1671464); conditions: stronger effect = higher value;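 also: cells exposed to compound for 96 hours before readout; 0% = vehicle DMSO and 100% = high DMSO killing control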
[18] = stronger effect = lower value, cell number ratio, induced over uninduced
[19] = measured here: relative caspase fold change +Dox/-Dox
[20] = measured here: total cells with miR-34 induction, stronger effect = lower value
[21] = measured here: total cells without miR-34 induction
[22] = MELAS cybrid survival, CellTiter-Glo 48 h, stronger effect = higher value
[23] = Rieske KO mouse fibroblast survival, CellTiter-Glo 72 h
[24] = measured here: combination with BGB IC40, at 0.05 µM
[25] = measured here: with BGB IC20 combination, at 0.5 µM
[26] = measured here: with cisplatin IC20 combination, at 0.5 µM
[27] = measured here: combination with cisplatin, at 0.5 µM
[28] = measured here: combination with cisplatin, at 5 µM

Question: With `O=C1OC(C(O)CO)C(O)=C1O` (stereo not given) as the compound, how does the fold change [1, 18] read?
Answer: 1.03 (inactive)

Question: What about the fold change [1, 19] of the same compound?
Answer: 1.05

Question: And the cell count [1, 20]?
Answer: 8100

Question: And the cell count [1, 21]?
Answer: 7850

Question: What about the z-score [2, 22] of the same compound?
Answer: 0.0982 (inactive)

Question: And the z-score [2, 23]?
Answer: -0.298

Question: With `Cc1cc(C=CC#N)cc(C)c1Nc1ccnc(Nc2ccc(C#N)cc2)n1` as the compound, how does the fold change [1, 18] read?
Answer: 0.909 (inactive)

Question: What about the fold change [1, 19] of the same compound?
Answer: 0.615

Question: And the cell count [1, 20]?
Answer: 5740

Question: What about the cell count [1, 21] of the same compound?
Answer: 6310

Question: And the z-score [2, 22]?
Answer: -0.58 (inactive)

Question: What about the z-score [2, 23] of the same compound?
Answer: 1.5

Question: What about the inhibition ([3]; at 0.5 µM, stronger effect = higher value) of the same compound?
Answer: -21.9% (inactive)

Question: What about the inhibition ([3]; measured here: combination with BGB IC20, at 0.005 µM) of the same compound?
Answer: -35.7%

Question: And the inhibition ([3]; measured here: combination with BGB IC40, at 0.005 µM)?
Answer: -21.8%

Question: And the inhibition [3, 24]?
Answer: -24.8%

Question: What about the inhibition ([3]; measured here: combination with cisplatin, at 0.5 µM, stronger effect = higher value) of the same compound?
Answer: -44.6%

Question: And the inhibition ([3]; measured here: combination with cisplatin, at 5 µM, stronger effect = higher value)?
Answer: -38.4%

Question: What about the inhibition ([4]; BGB combo, at 5 µM) of the same compound?
Answer: -13%

Question: And the inhibition ([4]; at 0.5 µM)?
Answer: -0.82% (inactive)

Question: What about the inhibition ([4]; cisplatin combo, at 5 µM) of the same compound?
Answer: 4.37%

Question: And the inhibition [4, 25]?
Answer: -15.3%

Question: What about the inhibition [4, 26] of the same compound?
Answer: 22.4%

Question: What about the inhibition ([4]; single agent, at 5 µM) of the same compound?
Answer: -11.3%

Question: And the inhibition ([5]; BGB IC20 combo, at 0.005 µM)?
Answer: -0.887%

Question: What about the inhibition ([5]; BGB IC40 combo, at 0.005 µM) of the same compound?
Answer: -17%

Question: What about the inhibition ([5]; BGB IC40 combo, at 0.05 µM) of the same compound?
Answer: -41.8%

Question: And the inhibition ([5]; at 0.5 µM)?
Answer: -20.3% (inactive)

Question: What about the inhibition ([5]; cisplatin combo, at 0.05 µM) of the same compound?
Answer: -45.8%

Question: And the inhibition ([5]; cisplatin combo, at 0.5 µM)?
Answer: -18.9%

Question: And the inhibition ([5]; cisplatin combo, at 5 µM)?
Answer: -30.5%

Question: What about the inhibition ([5]; measured here: 5 uM single agent, at 5 µM) of the same compound?
Answer: -25.1%

Question: What about the inhibition ([6]; at 0.5 µM) of the same compound?
Answer: -21.6% (inactive)

Question: And the inhibition [6, 24]?
Answer: -25.9%

Question: And the inhibition [6, 27]?
Answer: 2.17%

Question: And the inhibition [6, 28]?
Answer: -13.4%

Question: What about the inhibition ([7]; at 0.5 µM) of the same compound?
Answer: -10.2% (inactive)

Question: What about the inhibition ([7]; measured here: with BGB IC20, at 0.5 µM) of the same compound?
Answer: -9.74%

Question: And the inhibition ([7]; measured here: with BGB IC20, at 5 µM)?
Answer: -26.3%

Question: What about the inhibition ([7]; measured here: with cisplatin IC20, at 0.5 µM) of the same compound?
Answer: -28.3%

Question: And the inhibition ([7]; measured here: with cisplatin IC20, at 5 µM)?
Answer: -20.2%

Question: And the inhibition ([7]; single agent, at 5 µM)?
Answer: 0.45%

Question: And the inhibition ([8]; at 0.5 µM)?
Answer: -49.8% (inactive)

Question: What about the inhibition ([8]; measured here: combination with BGB at IC20, at 0.5 µM) of the same compound?
Answer: -61.5%

Question: And the inhibition ([8]; measured here: combination with cisplatin at IC20, at 0.5 µM)?
Answer: -40%

Question: And the inhibition ([9]; at 0.5 µM)?
Answer: -1.33% (inactive)

Question: What about the inhibition ([9]; measured here: combo with BGB at IC20, at 0.5 µM) of the same compound?
Answer: -1%

Question: What about the inhibition ([9]; measured here: combo with cisplatin at IC20, at 0.5 µM) of the same compound?
Answer: -1.41%

Question: And the inhibition ([10]; at 0.5 µM)?
Answer: 1.47% (inactive)

Question: And the inhibition ([10]; measured here: inhibition with BGB combination, at 0.05 µM)?
Answer: -12.2%

Question: What about the inhibition ([10]; measured here: inhibition with cisplatin combination, at 0.05 µM) of the same compound?
Answer: 6.05%

Question: And the inhibition ([11]; at 0.5 µM)?
Answer: -13.3% (inactive)

Question: And the inhibition [11, 27]?
Answer: -13.5%

Question: And the inhibition [11, 28]?
Answer: -51.8%

Question: What about the inhibition ([12]; at 0.5 µM) of the same compound?
Answer: -19.9% (inactive)

Question: What about the inhibition ([12]; measured here: BGB combination, at 0.5 µM) of the same compound?
Answer: -6.06%

Question: And the inhibition ([12]; measured here: BGB combination, at 5 µM)?
Answer: -3.72%

Question: What about the inhibition ([12]; measured here: cisplatin combination, at 0.5 µM) of the same compound?
Answer: -45.9%

Question: What about the inhibition ([12]; measured here: cisplatin combination, at 5 µM) of the same compound?
Answer: -32.4%

Question: And the inhibition ([13]; BGB combination, concentration series, at 5 µM)?
Answer: 96.3%

Question: What about the inhibition ([13]; at 0.5 µM) of the same compound?
Answer: 0.87% (inactive)

Question: And the inhibition ([13]; cisplatin combination, concentration series, at 5 µM)?
Answer: 96.7%

Question: What about the inhibition ([14]; at 0.5 µM) of the same compound?
Answer: 1.39% (inactive)

Question: What about the inhibition ([14]; measured here: combo with BGB IC20, at 0.5 µM) of the same compound?
Answer: -1.88%

Question: What about the inhibition ([14]; measured here: combo with cisplatin IC20, at 0.5 µM) of the same compound?
Answer: -1.66%

Question: What about the inhibition ([15]; at 0.5 µM) of the same compound?
Answer: -3.04% (inactive)

Question: What about the inhibition ([15]; cisplatin combination, at 0.5 µM) of the same compound?
Answer: -6.25%

Question: And the inhibition ([15]; cisplatin combination, at 5 µM)?
Answer: -4.4%

Question: What about the inhibition ([15]; measured here: BGB IC40 combination 0.05 uM, at 0.05 µM) of the same compound?
Answer: -11.4%

Question: What about the inhibition ([15]; single agent, at 5 µM) of the same compound?
Answer: -18.3%

Question: And the inhibition ([16]; at 0.5 µM)?
Answer: -10.6% (inactive)

Question: And the inhibition ([16]; cisplatin combo, at 5 µM)?
Answer: 14.8%

Question: And the inhibition ([16]; measured here: BGB IC40 combination, at 0.05 µM)?
Answer: -40.8%

Question: What about the inhibition [16, 27] of the same compound?
Answer: 0.155%

Question: What about the inhibition ([16]; single agent, at 5 µM) of the same compound?
Answer: -17.1%

Question: What about the inhibition ([17]; at 0.5 µM) of the same compound?
Answer: -12.8% (inactive)

Question: And the inhibition [17, 25]?
Answer: -13.1%

Question: And the inhibition [17, 26]?
Answer: -15.2%

Question: And the inhibition ([17]; single agent, at 0.05 µM)?
Answer: 1.38%

Question: And the inhibition ([17]; single agent, at 5 µM)?
Answer: -26.3%
